The values below come from PubChem BioAssay AID777 (Sanford-Burnham Center for Chemical Genomics, 2007).

The structures appear in SMILES notation. Out of some 96,000 compounds screened, about 19,000 (20%) were called active.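 The calls were made as follows: active = blocking of liver enzyme CYP2C9 beyond about 50% at 5 µM (limit read from the data); inactive = the rest.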 These entries were drawn from the full list.

In this test the target is Cytochrome P450 2C9 (Homo sapiens) (UniProt P11712). Put plainly: blockers of cytochrome P450 2C9 activity – biochemical, luminescence, ADME assay, primary screen (AID 777). The following applies: CYP2C9 Supersomes, luciferin-H conversion, at 5 µM, active compounds read high.
Cytochrome P450 2C9 (Homo sapiens), sequence (P11712 whole entry, looked up): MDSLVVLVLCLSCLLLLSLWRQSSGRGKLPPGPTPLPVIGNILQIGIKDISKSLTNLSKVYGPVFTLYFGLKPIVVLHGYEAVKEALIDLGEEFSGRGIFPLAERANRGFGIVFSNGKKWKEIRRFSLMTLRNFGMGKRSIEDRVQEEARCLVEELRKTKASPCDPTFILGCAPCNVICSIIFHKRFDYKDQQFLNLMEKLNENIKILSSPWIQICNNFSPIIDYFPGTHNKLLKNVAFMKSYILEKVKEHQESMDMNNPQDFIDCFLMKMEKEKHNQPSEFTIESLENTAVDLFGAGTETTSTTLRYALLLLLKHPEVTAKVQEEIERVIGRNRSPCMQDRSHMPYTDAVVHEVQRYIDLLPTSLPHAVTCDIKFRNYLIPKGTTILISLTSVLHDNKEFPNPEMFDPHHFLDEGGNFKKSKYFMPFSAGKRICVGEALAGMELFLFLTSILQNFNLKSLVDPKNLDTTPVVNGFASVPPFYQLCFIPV
`CCC(C)NC(=O)c1c(N)n(/N=C/c2cccs2)c2nc3ccccc3nc12` (configuration not stated): the inhibition is 17.2% (inactive).

For `O=C(CCSc1ccccc1)NCCSc1ccccn1`, the inhibition is 41.7% (inactive).

For `CCC(=O)Nc1cccc(NC(=O)CSc2nnc(-c3ccc(NS(C)(=O)=O)cc3)n2C)c1`, the inhibition was 51.3% (active).

As to `Cc1ccccc1Nc1nc(N)nc(CN2CCN(c3ccccn3)CC2)n1`, the inhibition is 23.8% (inactive).

As to `CCOC(=O)N1CCN(C(=O)CSc2ccc(Cl)cc2)CC1`, the inhibition is 42.4% (inactive).

For `c1csc(CN2CCN(Cc3cccs3)C2c2cccs2)c1`, the inhibition was -9% (inactive).

Consider `O=C(c1cccc(S(=O)(=O)N2CCOCC2)c1)N1CCOCC1`, for which the inhibition is -6.1% (inactive).

Consider `CCOC(=O)C1=C(CN2CCc3ccccc32)NC(=O)NC1c1cccc([N+](=O)[O-])c1` (configuration not stated), for which the inhibition is 25.1% (inactive).

`CCCOC(=O)C1=C(C)NC2=C(C(=O)C(C(=O)OC)C(C)C2)C1c1ccc(N(C)C)cc1` (configuration not stated): the inhibition is 18.1% (inactive).

Turning to `Cc1ccc(C)c(NC(=O)C2CCCN2C(=O)OC(C)(C)C)c1` (configuration not stated), the inhibition is -1.5% (inactive).

`Cc1ccc(S(=O)(=O)N2CCOCC2)cc1C(=O)NCc1ccc(F)cc1`: the inhibition is 31.6% (inactive).

As to `CCCC(=O)Nc1ccc(C(=O)NCCCn2ccnc2)cc1`, the inhibition was 42.1% (inactive).

As for `CC(Sc1nnc(Cc2ccc([N+](=O)[O-])cc2)o1)C(N)=O` (configuration not stated), the inhibition is -1.5% (inactive).

Take `Cc1cc2c(cc1C)NC(c1ccccn1)C1=C(CC(C)(C)CC1=O)N2` (configuration not stated): the inhibition is -11.2% (inactive).

As for `COCc1nc2ccccc2n1Cc1ccccc1Br`, the inhibition was 14.7% (inactive).

For the compound `COc1ccc(C2SCCN2S(=O)(=O)c2ccccc2)cc1OC` (configuration not stated), the inhibition was -107% (inactive).

For the compound `CC(=O)c1ccc2c(ccc3ccccc32)c1`, the inhibition is 40.7% (inactive).

`COc1ccc([N+](=O)[O-])cc1NC(=O)CCc1ccccc1`: the inhibition is -65.9% (inactive).

Regarding `Cc1ccc(Oc2ccc(N)cc2)cc1`, the inhibition is 29.2% (inactive).

As for `COc1cc(N=Cc2c(O)[nH]c3ccccc23)cc(OC)c1OC`, the inhibition is 66% (active).

Regarding `Cc1cc(N2CCN(S(=O)(=O)c3ccc(C)c(C)c3)CC2)c2ccccc2n1`, the inhibition is 89.9% (active).

For `CCN(CC)C(=O)CSc1nnc(-c2cccc(OC)c2)o1`, the inhibition was -55.9% (inactive).

For `CCOc1nc(NCCN2CCOCC2)nc(Nc2ccc(C)cc2)n1`, the inhibition was 13% (inactive).

Consider `Cc1noc(C)c1C(=O)OCC(=O)/C=C1\N(C)c2ccccc2C1(C)C`, for which the inhibition is 55.7% (active).

Turning to `O=C(c1ccccn1)c1ncc(C(F)(F)F)cc1Cl`, the inhibition was 11.2% (inactive).

Regarding `COC(=O)c1cccc(NC(=O)CSc2nc(C)cc(=O)[nH]2)c1`, the inhibition was 42.6% (inactive).

Turning to `CCC(=O)Nc1ccc2c(c1)nc(CCN1CCN(C)CC1)n2C`, the inhibition was 0.1% (inactive).

With `C=CCn1c(SCc2cc(C(=O)OC)c(C)o2)nnc1-c1ccncc1`, the inhibition was 57.4% (active).

As to `CSc1sc(C)cc1C1C(C#N)=C(N)N(c2cccnc2)C2=C1C(=O)CCC2` (configuration not stated), the inhibition is 23% (inactive).

For the compound `Cc1nc(NNC(=O)c2ccccc2)cc(-c2ccccc2)n1`, the inhibition was 62.7% (active).

Consider `CC12CCC(C(=O)N(CCC#N)CCC#N)(CC1=O)C2(C)C` (configuration not stated), for which the inhibition is -10.7% (inactive).

For the compound `C=CCn1c2ccccc2c2nnc(SC(CC)C(=O)Nc3nc(C)c(C(=O)OCC)s3)nc21` (configuration not stated), the inhibition is 75% (active).

In the case of `O=C(CSc1nnnn1C1CCCC1)Nc1ccc2c(c1)OCCO2`, the inhibition was 62.4% (active).

Regarding `Cc1cccc(OCc2nnc(SCc3nc4cc(C(F)(F)F)ccc4c(=O)[nH]3)o2)c1`, the inhibition was 33% (inactive).

In the case of `O=C1CN(C(=O)COC(=O)C2CC(=O)N(Cc3ccco3)C2)c2ccccc2N1` (configuration not stated), the inhibition was -13.2% (inactive).

As to `N#CC(C(N)=O)=C1CCC2(CC1)OCCCCO2`, the inhibition was -39.1% (inactive).

For the compound `COc1cccc(/C=N/NC(=O)c2cccc([N+](=O)[O-])c2)c1OS(=O)(=O)c1ccc(C)cc1`, the inhibition is 1.8% (inactive).

In the case of `CC(C)(C)NS(=O)(=O)CC12CCC(CC1=O)C2(C)C` (configuration not stated), the inhibition was 24% (inactive).

For `Cc1ccc(-n2c(C)cc(/C=C(\C#N)C(=O)NCC3CCCO3)c2C)cc1` (configuration not stated), the inhibition is 13.8% (inactive).

For the compound `CCN1CCN(c2ccc([N+](=O)[O-])cc2C(=O)c2ccc(Cl)cc2)CC1`, the inhibition is -60.5% (inactive).

With `CCOc1cc2[nH]c(=S)n(Cc3ccc(C(=O)NCCOC)cc3)c(=O)c2cc1OCC`, the inhibition is -7.8% (inactive).

As for `CC(=O)c1c(C)[nH]c(C(=O)NCCCN2CCCC2)c1C`, the inhibition was -3.6% (inactive).

Take `CSc1nnc2c(n1)OC(c1ccsc1)N(C(C)=O)c1ccccc1-2` (configuration not stated): the inhibition was 10% (inactive).

With `Cc1cccc(NC(=O)CN2CCCN(S(=O)(=O)c3ccc(Br)s3)CC2)c1`, the inhibition was 11.6% (inactive).

For `CCC(O)CNc1nc(-n2nc(C)cc2C)nc2sc3c(c12)CC(C)(C)OC3` (configuration not stated), the inhibition was 19.9% (inactive).

As to `COc1cc(/C=C(/NC(=O)c2ccccc2)C(=O)Nc2cccc(O)c2)c([N+](=O)[O-])cc1OC`, the inhibition was 16.6% (inactive).

Regarding `CCOC(=O)C(C)Sc1nc2ccccc2c(=O)n1CC1CCCCC1` (configuration not stated), the inhibition is 78.8% (active).

Regarding `O=S(=O)(c1ccccc1)N(CC(O)CN1CCCCC1)c1ccccc1` (configuration not stated), the inhibition is 56% (active).

For the compound `CC1CCCCC1NC(=O)CCS(=O)(=O)c1cccc2nonc12` (configuration not stated), the inhibition is 7.9% (inactive).

Turning to `O=C(Cn1c(=O)sc2ccccc21)Nc1ccc2c(c1)OCCO2`, the inhibition was 7% (inactive).

Consider `CS(=O)(=O)N1CCN(C(=O)Cc2ccccc2)CC1`, for which the inhibition is -5.4% (inactive).

Consider `O=C(Nc1nn(Cc2ccccc2F)cc1Br)c1cccs1`, for which the inhibition is 8% (inactive).

With `O=C(CCc1ccc(S(=O)(=O)N2CCOCC2)cc1)Nc1ccc2ccccc2c1`, the inhibition was 55.3% (active).

Take `COc1nc(NCc2ccc(Cl)cc2)nc(OC)n1`: the inhibition was 9.7% (inactive).

`Cc1nn(CC(=O)Nc2ccc3c(c2)nc(CN2CCCCC2)n3C)c(=O)c2ccccc12`: the inhibition was 16.1% (inactive).

For `CCOc1cc2[nH]c(=S)n(CCN3CCCCC3C)c(=O)c2cc1OCC` (configuration not stated), the inhibition is 17.7% (inactive).

On to `COc1ccc(OC)c(C(=O)c2coc3ccc(O)c(CN4CCOCC4)c23)c1`, for which the inhibition is 22% (inactive).

`CCCc1cc(=O)[nH]c(SCc2ccc(C#N)cc2)n1`: the inhibition is 60.3% (active).

Take `COc1ccccc1C(=O)N1CCNC(=O)C1CC(=O)Nc1ccc(Cl)cc1` (configuration not stated): the inhibition is 27.9% (inactive).

Regarding `CCn1c(SCC(=O)Nc2cccc(F)c2)nnc1-c1cc2cc(Br)ccc2o1`, the inhibition was 36% (inactive).

For the compound `CCCC1NC(=O)NC(C)=C1C(=O)OCC` (configuration not stated), the inhibition is 39.8% (inactive).

With `CCCCOc1ccc(CSC(=N)N)cc1[N+](=O)[O-]`, the inhibition is 20% (inactive).
